NOMO-1 viab: NOMO-1 AML cell viability reduction, primary screen, STK33 inhibitor project, CellTiter-Glo luminescence. NOMO-1 AML viability, 72 h. inhibition, % (concentration not given with the values). 7.5% of 37,000 active; in the data active means inhibition above about 80%; inconclusive means no clear call, values can overlap the other calls
MITF inh: inhibitors of MITF, primary screen, MITF inhibitor project, cell-based, luminescence | inhibition, % (test concentration not listed) | 0.28% of 37,000 active | TRPM1 promoter luciferase, 24 h | AID 2240, 2010; in the data active means inhibition above about 85%; inconclusive means no clear call, values can overlap the other calls; inactive means below about 68%;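 further: human melanocyte line stably carrying TRPM1 promoter luciferase reporter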
Shh pathway inh: Hedgehog pathway signaling inhibitors, primary screen, luminescence, Shh-LIGHT2 cells, Gli-luciferase; AID 2313, 2010; inhibition, % (no concentration beside the values); 2.1% of 22,000 active; Shh-LIGHT2 Gli-luciferase reporter, 30 h;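 active means mean inhibition across valid replicates above about 65%, limit read from the data; inconclusive means mean under the limit, yet half or more replicates past it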;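 further: pathway switched on by Shh-conditioned medium diluted 1 in 25 in low serum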
Hits are given with their value; n = inactive; u = inconclusive; x = no result shown. Compounds with a hit are over-represented: about 7.8% of the library has one in this group of screens.

SMILES	NOMO-1 viab	MITF inh	Shh pathway inh
C[C@@H]1CN([C@H](C)CO)C(=O)Cc2cc(NC(=O)CCCCCC(=O)Nc3ccccc3N)ccc2O[C@H]1CN(C)CC1CCCCC1	120.4	n	x
CCOc1ccc(-c2nc3ccc(-c4nc5ccc(N6CCN(C)CC6)cc5[nH]4)cc3[nH]2)cc1	116	n	n
CC(=O)c1cccc(NC(=O)CSc2nnc3c(n2)[nH]c2ccccc23)c1	n	n	x
C[C@H](CO)N1C[C@H](C)[C@H](CN(C)S(=O)(=O)c2cccs2)Oc2ccc(NC(=O)CCCN(C)C)cc2C1=O	n	n	n
C[C@H]1CN([C@@H](C)CO)C(=O)c2cc(NC(=O)Nc3ccc(C(F)(F)F)cc3)ccc2O[C@H]1CN(C)C(=O)Nc1ccc2c(c1)OCO2	n	n	n
CN(C)CC(O)Cn1c2ccc(Br)cc2c2cc(Br)ccc21 (configuration not stated)	114	n	u
COc1ccc(NC(=O)Nc2cccc3c2O[C@H](CN(C)Cc2ccc(Cl)c(Cl)c2)[C@H](C)CN([C@H](C)CO)C3=O)cc1	n	n	n
C[C@@H]1CN([C@H](C)CO)C(=O)c2cccc(NC(=O)Nc3ccc(C(F)(F)F)cc3)c2O[C@@H]1CN(C)C(=O)NC1CCCCC1	117.1	n	n
COc1ccc(CC(=O)Nc2ccc(S(N)(=O)=O)cc2)cc1OC	n	n	x
C[C@H]1CN([C@@H](C)CO)C(=O)c2cccc(NC(=O)c3nc4ccccc4s3)c2O[C@H]1CN(C)Cc1ccc(Cl)c(Cl)c1	96	n	n
Cc1ccc(S(=O)(=O)Nc2ccc3c(c2)CC(=O)N([C@H](C)CO)C[C@@H](C)[C@H](CN(C)S(C)(=O)=O)O3)cc1	n	n	n
COc1c(C)c(O)c(C)c(O)c1C(=O)CCc1ccccc1	n	n	n
COc1ccc(NC(=O)Nc2cccc3c2O[C@@H](CN(C)Cc2ccc(Cl)c(Cl)c2)[C@@H](C)CN([C@@H](C)CO)C3=O)cc1	121	n	x
CC(Oc1ccc(F)cc1)C(=O)Nc1sc2c(c1C(N)=O)CCCC2 (configuration not stated)	89	n	x
CC(=O)OCC(=O)[C@@]1(O)[C@H](C)CC2C3CCC4=CC(=O)C=C[C@]4(C)[C@@]3(F)[C@@H](O)C[C@@]21C (some centres not stated)	n	n	n
C[C@@H]1CN([C@H](C)CO)C(=O)Cc2cc(NC(=O)Nc3ccc(C(F)(F)F)cc3)ccc2O[C@H]1CN(C)Cc1ccc(C(=O)Nc2ccccc2N)cc1	n	n	x
Cc1ccc(-n2c(Cn3ncc4ccccc4c3=O)n[nH]c2=S)cc1	n	n	x
COc1cc(/C=C/CO)cc(OC)c1OC/C=C(\C)CCC=C(C)C	u	n	n
COc1ccc(CC(=O)Nc2ccc(NC(=O)c3ccco3)cc2)cc1OC	114	n	x
C[C@@H]1CN([C@H](C)CO)C(=O)Cc2cc(NS(C)(=O)=O)ccc2O[C@H]1CN(C)CC1CC1	n	n	75
CC(Oc1ccc(C(C)(C)C)cc1)C(=O)NCc1ccccn1 (configuration not stated)	n	n	x
CC1(C)C=Cc2c(cc3occ(-c4ccc5c(c4)OCO5)c(=O)c3c2O)O1	n	n	n
CSc1nc2sc3c(c2c2nnc(SCC(=O)Nc4ccccc4)n12)CCC3	129	n	x
C[C@H]1CN([C@@H](C)CO)C(=O)Cc2cc(NS(=O)(=O)c3ccc(Cl)cc3)ccc2O[C@H]1CN(C)CC1CCCCC1	135	n	n
Cc1cc2nn(-c3ccc(F)cc3)nc2cc1NC(=S)NC(=O)COc1ccccc1	n	n	x
SMILES	NOMO-1 viab	MITF inh	Shh pathway inh
COC(=O)[C@H](Cc1ccc(O)cc1)NC(=O)c1cccc(Cl)c1	110	n	n
COC(=O)c1cc(OC)c(OC)cc1NC(=O)c1c(-c2ccccc2)noc1C	n	n	x
C[C@@H]1CN([C@H](C)CO)C(=O)Cc2cc(NC(=O)Nc3cccc4ccccc34)ccc2O[C@H]1CN(C)Cc1ccc(C(=O)Nc2ccccc2N)cc1	n	n	x
COc1ccc(C(=O)CSc2n[nH]c(-c3ccc(C)cc3)n2)cc1	n	n	x
C[C@@H]1CN([C@@H](C)CO)C(=O)c2cc(NC(=O)Nc3ccc(F)cc3)ccc2O[C@@H]1CN(C)C(=O)Nc1cccc2ccccc12	n	n	n
Cc1cc2nc3c(=O)[nH]c(=O)nc-3n(CC(O)C(O)C(O)CO)c2cc1C (configuration not stated)	n	n	n
C[C@H]1CN([C@@H](C)CO)C(=O)c2cc(NC(=O)C3CCCCC3)ccc2O[C@H]1CN(C)CC1CCCCC1	n	n	x
COc1ccc(NC(=O)Nc2cccc3c2O[C@@H](CN(C)Cc2ccccc2)[C@H](C)CN([C@H](C)CO)C3=O)cc1	117.0	n	n
C[C@H]1CN([C@@H](C)CO)C(=O)c2cccc(NS(=O)(=O)c3ccc(Cl)cc3)c2O[C@@H]1CN(C)Cc1ccc(C(=O)O)cc1	n	n	n
Cc1ccc(S(=O)(=O)Nc2ccc3c(c2)CC(=O)N([C@H](C)CO)C[C@@H](C)[C@H](CN(C)Cc2ccc(-c4ccccc4)cc2)O3)cc1	95	n	n
C[C@@H]1CCCCO[C@@H](CN(C)C(=O)Nc2ccc(C(F)(F)F)cc2)[C@@H](C)CN([C@H](C)CO)C(=O)c2cc(NC(=O)Nc3cccc4ccccc34)ccc2O1	n	n	n
Cc1noc(C)c1NC(=O)Nc1ccc2c(c1)CC(=O)N([C@H](C)CO)C[C@@H](C)[C@@H](CN(C)Cc1ccc(Oc3ccccc3)cc1)O2	n	n	n
C[C@H]1CN([C@@H](C)CO)C(=O)Cc2cc(NC(=O)CCCCCC(=O)Nc3ccccc3N)ccc2O[C@@H]1CN(C)C	n	n	x
CC(C)NC(=O)Nc1ccc2c(c1)CC(=O)N([C@@H](C)CO)C[C@H](C)[C@@H](CN(C)Cc1ccc(C(=O)Nc3ccccc3N)cc1)O2	n	n	x
COc1ccc(NC(=O)CSc2nnc(-c3ccccc3)c(-c3ccccc3)n2)cc1	n	n	x
C[C@@H]1CN([C@@H](C)CO)C(=O)Cc2cc(NC(=O)Nc3ccccc3)ccc2O[C@@H]1CN(C)Cc1ccc(C(=O)Nc2ccccc2N)cc1	124	n	x
C[C@H]1CN([C@@H](C)CO)C(=O)c2cccc(NC(=O)NC3CCCCC3)c2O[C@@H]1CN(C)S(=O)(=O)c1ccc(F)cc1	n	n	n
O=C(CSc1n[nH]c(-c2ccc(Cl)cc2)n1)Nc1ccc(Br)c(Cl)c1	n	n	x
C[C@@H]1CN([C@H](C)CO)C(=O)Cc2cc(NC(=O)Nc3ccc(C(F)(F)F)cc3)ccc2O[C@H]1CN(C)C(=O)Nc1ccc(C(F)(F)F)cc1	n	n	n

Compound activity (PubChem)
